Test results taken from PubChem BioAssay AID1347075 (National Center for Advancing Translational Sciences (NCATS), 2019).
About 5,500 (1.4%) of roughly 400,000 compounds were called active. Roughly 9% stayed inconclusive and do not appear here. Only a selection was taken, and actives are over-represented in it overall. Values without a mark were called inactive. The call rests on the fitted dose curve; in most records, active means well fitted cell-killing curve with a large enough effect; inconclusive means small, poorly fitted or top-dose-only effect, or effect the other way; inactive means flat fitted curve, though single readings scatter.

Experiment: qHTS assay for MDR1-selective chemotherapeutics: Primary screen using the parental adenocarcinoma cell KB-3-1; further: nearly all actives have a fitted effect of over 60% in size
Conditions: KB-3-1 viability, CellTiter-Glo ATP luminescence, 72 h; series mostly up to 46.1 µM; activity change, negative = cytotoxic: at the top concentration
From the text: A prime difficulty in effectively treating cancer is the development of cellular resistance to multiple structurally unrelated anticancer drugs, a phenomenon known as multidrug resistance (MDR). […] Numerous strategies to overcome P-gp-mediated MDR have been explored, including the design of drugs that evade recognition and efflux, and development of inhibitors to block efflux and restore drug accumulation. […] An alternative approach is to exploit resistance by identifying drugs that target MDR cells over the non-resistant parental cells from which they were selected. […] The development of MDR1-selective agents represents a new strategy for resolving multidrug resistance, as it remains a long-standing clinical challenge for cancer chemotherapy.
Our goal is to identify compounds that selectively kill P-gp-expressing MDR cells. We will identify MDR1-selective compounds by comparing toxicity of compounds in the screening library against parental, drug-naive (KB-3-1) adenocarcinoma cells as well as their drug-selected MDR sub-line (KB-V1). The differential toxicity of compounds against these two cell lines will be used to identify MDR1-selective compounds, whose cytotoxicity is potentiated, rather than diminished, by P-gp expression. This assay will be utilized to conduct a quantitative high-throughput screen (qHTS) in collaboration with the NIH Chemical Genomics Center to identify selective agents, and probe hits arising from the screen will be validated using secondary assays and characterized through a well-established follow-up research program. This screen was run against the entire NCGC library collection of about 400,000 compounds.
NIH Molecular Libraries Probe Production Network [MLPCN]
NIH Chemical Genomics Center [NCGC]
PI: Michael Gottesman PhD, National Cancer Institute, NIH
Briefly, 5 microL of media containing either KB-3-1 cells (columns 1-2, 4-48) are dispensed into Greiner white, treated solid-bottom 1536-well assay plates (media-only control is added to column 3). Compounds are then transferred via Kalypsys pin tool equipped with 1536-pin array (10 nL slotted pins, V&P Scientific, San Diego, CA). Following addition of compound, the plates are incubated at 37 degrees C for 72 hours. CellTiter-Glo (2.5 µL/well) is then added, and the plates are read in a ViewLux reader (Perkin-Elmer, clear luminescence filter, 1 second exposure, 1x binning) following a 10 minute incubation. All cells are dispensed in DMEM phenol-red free media containing 10% FBS.
Library plates were screened starting from the lowest and proceeding to the highest concentration. Vehicle-only plates, with DMSO being pin-transferred to columns 5-48, will be inserted uniformly at the beginning and the end of each library in order to monitor and record any shifts in the background, which can be affected by reagent dispensers or loss in enzyme activity over time. Screening data will be corrected, normalized, and concentration-effect relationships will be derived by using publicly-available NCGC, NCATS curve fitting algorithms (http://ncgc.nih.gov/pub/openhts).
On the % scale 0 is the no-effect control and ±100 the full control effect; potency means the concentration at half of the fitted maximal effect.

SMILES | activity change, negative = cytotoxic [%] | Potency
CN(C(=O)CSc1nc2ccccc2n1Cc1ccccc1C#N)c1ccccc1 | 1.02 | –
CC(C)Cn1c(-c2ccc(S(=O)(=O)N3CCOCC3)cc2)csc1=Nc1cc(Cl)ccc1Cl | 3.37 | –
CN(C)C1CN(Cc2cn(Cc3ccccc3)nn2)S(=O)(=O)C1 (stereo not drawn) | 12.6 | –
CN(O)C(=S)c1ccccc1 | – | 0.0052 µM (active)
COc1ccccc1NC(=O)c1cc(S(=O)(=O)NCCc2ccccc2)ccc1F | 1.79 | –
CCCN(CCC)C(=O)C(Cc1ccccc1)NS(=O)(=O)c1ccc2c(c1)c(=O)n(C)c(=O)n2C (stereo not drawn) | 1 | –
CCOC(=O)c1ccc(NC(=O)C2CC(=O)NC(=Nc3ccc(C)c(C)c3)S2)cc1 (stereo not drawn) | -1.1 | –
Cc1ccc2cccc(NC(=O)c3ccc(OC(C)C)cc3)c2n1 | -9.78 | –
Cc1cccc(Nc2nc(C)nc(N)c2S(=O)(=O)c2ccccc2)c1 | 3.43 | –
Fc1ccc(-c2csc(-c3ccc(C4SCCS4)cc3)n2)cc1F | 2.11 | –
COCCn1c(CCC(=O)Nc2cc(C)ccc2C)nc2cccnc21 | 7.34 | –
COCCn1c(SCC(=O)c2cc(C)ccc2C)nc2cc(C(=O)NC3CCCC3)ccc2c1=O | 9.54 | –
Cn1c(=O)c2c(ncn2CC(=O)Nc2cccc(C(F)(F)F)c2)n(C)c1=O | -2.81 | –
Cc1ccc(Cl)cc1NC(=O)C(C)n1nnc2sc(-c3ccccc3)cc2c1=O (stereo not drawn) | -2.42 | –
Cc1cc(C)nc(N/N=C/c2c(CO)cnc(C)c2O)n1 | 13.8 | –
CS(=O)(=O)N(CC(=O)NCc1ccco1)c1ccc2c(c1)OCO2 | -2.96 | –
CC1=C(C)CC(C(=O)NNC(=O)c2ccccc2O)C(C(=O)O)C1 (stereo not drawn) | 0 | –
N#Cc1ccc(OCC(=O)Nc2nc(-c3ccccn3)cs2)cc1 | – | 16.4 µM (active)
COc1cccc2cc(-c3nc(Cl)c4c5c(sc4n3)CC(C)CC5)c(=O)oc12 (stereo not drawn) | 0.732 | –
C=CCn1c(SCC(=O)NC(=O)Cc2ccccc2)nc2ccccc2c1=O | 3.54 | –
CCc1ccc(NC(=O)CN2C(=O)COc3ccc(S(=O)(=O)N4CCCC4)cc32)cc1 | 12.8 | –
CC(NC(=O)c1cccc2ccccc12)c1ccc2c(c1)CCCC2 (stereo not drawn) | – | 10.3 µM (active)
CC(=O)c1ccc(N2CCN(c3nc4c(S(=O)(=O)c5ccccc5)nnn4c4ccc(Cl)cc34)CC2)cc1 | 1.16 | –
CCC1CN(S(=O)(=O)c2cc(-c3cc(C)no3)ccc2C)c2cc(C)ccc2O1 (stereo not drawn) | -0.508 | –

SMILES | activity change, negative = cytotoxic [%] | Potency
CCOC(=O)C1=CC[C@@H](c2ccccc2)N(S(=O)(=O)c2ccc(C)cc2)[C@H]1c1cccc(OC)c1 | -0.13 | –
COc1ccccc1N1CCN(C(=O)c2cc(=O)c3cc(C)cc(C)c3o2)CC1 | – | 0.206 µM (active)
O=C(Nc1cc(-c2nc3ccccc3o2)ccc1Cl)c1cc([N+](=O)[O-])ccc1N1CCOCC1 | -0.615 | –
COc1cccc(OCC(=O)NNC(=O)c2cnccn2)c1 | 9.62 | –
Cc1ccc(Nc2ccccc2N)cc1 | – | 20.6 µM (active)
CCN(CCCNC(=O)CSc1cc(=O)n(C)c2cc(Cl)ccc12)c1cccc(C)c1 | -8.63 | –
COC(=O)COc1cccc2c(=O)n(CC(=O)NCc3ccccc3)ccc12 | – | 6.51 µM (active)
ClC/C=C/C[n+]1ccccc1Cl | 0 | –
CCCN(CCC)c1c([N+](=O)[O-])c(=O)oc2ccccc12 | 8.54 | –
Cc1cccc(-n2ccnc2SCC(=O)Nc2cc(C(F)(F)F)ccc2Cl)c1 | -13 | –
CN(C)c1ccc(C(CNS(=O)(=O)c2cc(F)ccc2F)N2CCOCC2)cc1 (stereo not drawn) | 2.75 | –
Cc1ccc(CCC(=O)Nc2ncc(Cc3cc(Cl)ccc3Cl)s2)o1 | – | 1.16 µM (active)
CC1(C(=O)NCc2ccco2)Cc2c(-c3ccc4c(c3)OCO4)ccnc2O1 (stereo not drawn) | – | 2.59 µM (active)
CC(=O)Nc1ccc(NC(=O)CCCc2nc(-c3ccc(C(C)(C)C)cc3)no2)cc1 | -10.4 | –
Cc1ccc2cccc(NC(=O)C(C)Oc3ccc(C)c(C)c3)c2n1 (stereo not drawn) | -2.07 | –
Cc1cc(C)c(NC(=O)CCc2c(C)nc3c(c(C)nn3C(C)(C)C)c2C)c(C)c1 | 20.8 | –
COc1ccccc1CCNC(=O)C(=O)NCCC1CCCCN1S(=O)(=O)c1cccs1 (stereo not drawn) | -17.7 | –
COc1cc(C(=O)Nc2ccc(-n3c(C)nc4ccccc4c3=O)cc2)cc(OC)c1OC | 3.15 | –
COC(=O)Cc1[nH]n(-c2nc3ccccc3s2)c(=O)c1C(C)=Nc1ccc(OC)cc1 | – | 9.2 µM (active)
COc1ccc(C(=NN)c2ccc(OC)cc2)cc1 | 2.52 | –
CCC(=O)Nc1cccc(-c2nc3cc(C)ccc3o2)c1 | -5.02 | –
CCCN(C(=O)Cn1ncc2c([nH]c3ccc(C)cc32)c1=O)c1ccccc1C | 0.221 | –
CCOC(=O)c1ccc(NC(=O)c2ncn(-c3ccccc3)n2)cc1 | -18.2 | –
CCCCCn1c(CCCNC(=O)c2ccccc2OC)nc2ccccc21 | 1.41 | –
